# According to the OligoGym collection:
# Target: FGF2
# Experiment: pooled miR-30 sensor sort-seq; sequence = guide strand
# Conditions: shRNA
# Note: reference of the scale not given here.
row,Sequence,sensor-assay potency score (higher = more potent)
1,TTGATAGACACAACTCCTCTCT,0.382
2,TTCTAAAATATACTTCTTCTTT,-0.418
3,ATAGACACAACTCCTCTCTCTT,-0.298
4,TAGTTATTAGATTCCAATCGTT,-0.676
5,TAACGGTTAGCACACACTCCTT,-1.27
6,TTAGAAGCCAGTAATCTTCCAT,0.816
7,TAGAAGCCAGTAATCTTCCATC,-0.587
8,TAGCTTGATGTGAGGGTCGCTC,-0.132
9,TAGCTTTCTGCCCAGGTCCTGT,-0.929
10,TAACACATTTAGAAGCCAGTAA,-0.0447
11,TATACTTCTTCTTTCATGTGAA,0.715
12,TGAGGGTCGCTCTTCTCCCGGA,-0.455
13,TTTGATAGACACAACTCCTCTC,0.744
14,TAGACACAACTCCTCTCTCTTC,-0.65
15,TATTAGATTCCAATCGTTCAAA,-0.684
16,TTCAGTGCCACATACCAACTGG,-0.475
17,TTTGCAGTACAGCCGCTTGGGG,-0.977
18,TTTGGATCCAAGTTTATACTGC,-0.268
19,TCCATCTTCCTTCATAGCCAGG,-1.98
20,AACGGTTAGCACACACTCCTTT,0.1
21,TTGGAAGAAAAAGTATAGCTTT,0.162
22,TTGCAGTACAGCCGCTTGGGGT,-1.34
23,AAAAAAGAAACACTCATCCGTA,0.00256
24,TGGTGTATTTCCTTGACCGGTA,-0.344

# Target: FGFR1
# Experiment: as above
# Conditions: shRNA
row,Sequence,sensor-assay potency score (higher = more potent)
1,TTTTAATATATAGCAACTGATG,-1.31
2,ATCATGTACAGCTCGTTGGTGC,-0.372
3,TTGTAGACGATGACCGACCCCA,-0.237
4,TAAATCTCTGGTAACGACCCTT,0.102
5,TGTAGCAGTATTCCAGCCCTGG,-0.142
6,TTTGTGTTTTCTTCATAGCTAT,-0.428
7,TCTTAAGTGAAGCACCTCCATC,-1.39
8,TCTCGGTGTATGCACTTCTTGG,-1.66
9,TTGTCGGTGGTATTAACTCCAG,-1.38
10,TTGTCTTTTTATAGTAGTCGAT,-0.804
11,TTTATAGTAGTCGATGTGGTGA,-0.221
12,TCTGTCACCAGGACATTCCTGG,0.104
13,TCATTCTCCACAATGCAGGTGT,0.557
14,TGTCTTTTTATAGTAGTCGATG,-1.03
15,TTCATCATCTCCATTTCTGAGA,-0.548
